Records with an inconclusive call do not appear. A call without a number means that no potency is given here. Activity calls are given as the source filed them. Calls come from the whole dose curve; as a rule, active = well fitted curve in the direction sought with a large enough effect; inconclusive = small, poorly fitted or top-dose-only effect, or another doubt; inactive = no such curve, though single readings can be large; an effect the other way counts as inactive or inconclusive.
What was measured:
[1] = biological target: Aldehyde dehydrogenase, mitochondrial (Homo sapiens) (UniProt P05091); test: qHTS for Inhibitors of the Aldehyde Dehydrogenase Family (ALDH2) Primary screen (AID 2061308); note: nearly all actives have a fitted effect of over 55% in size
[2] = biological target: Retinaldehyde dehydrogenase 3 (Homo sapiens) (UniProt P47895); test: qHTS for Inhibitors of the Aldehyde Dehydrogenase Family (ALDH1A3) Primary screen (AID 2061315)

SMILES	Potency [1]	Potency [2]
CCCn1c(C)nc2c(NCCN(C(C)C)C(C)C)nc(C)nc21	inactive	inactive
CCC1C(=O)N(C)c2cnc(Nc3ccc(C(=O)NC4CCN(C)CC4)cc3OC)nc2N1C1CCCC1 (stereo not given)	inactive	inactive
CC(=O)Nc1cccc(S(=O)(=O)N2CCN(S(=O)(=O)c3c(F)cccc3F)CC2)c1	inactive	inactive
Cn1c2cc(Br)sc2c2cnn(Cc3ccc(F)cc3)c(=O)c21	inactive	inactive
CCCn1c(C)nc2c(N3CCC(N(C)C)C3)nc(C)nc21 (stereo not given)	inactive	inactive
N=c1c2c(ncn1CCN1CCOCC1)Oc1ccc3ccccc3c1C2c1ccccc1 (stereo not given)	inactive	inactive
Cc1ccc(OCCn2c(CCNC(=O)c3cc(F)cc(F)c3)nc3ccccc32)cc1	inactive	inactive
Cc1nc(NCc2ccccc2)c2nc(-c3ccccc3)n(CCN3CCCC3)c2n1	inactive	inactive
CCc1ccc(NC(=O)c2[nH]c(C)c(C(C)=O)c2C)cc1S(=O)(=O)Nc1ccc(C#N)cc1	inactive	inactive
COC(=O)c1ccc(O)c2ncc(-c3ccc(C(=O)N4CCN(C)CC4)cc3)cc12	inactive	inactive
N#Cc1nc(-c2cccc3ccccc23)oc1NCC#CCOC(=O)c1cccs1	inactive	inactive
O=C(Nc1ccc(Cl)c(C(F)(F)F)c1)Nc1nnc(-c2ccncc2)s1	inactive	inactive
O=C(Nc1nc(-c2ccccc2)cs1)c1ccncc1NS(=O)(=O)c1cccc(Cl)c1	inactive	inactive
N#Cc1ccc(OC2=NS(=O)(=O)c3ccccc32)cc1	inactive	inactive
O=S(=O)(c1ccc2c(c1)OCCO2)N1CCN(S(=O)(=O)c2cc(F)ccc2F)CC1	inactive	inactive
CCOc1ccc(CCNC(=O)C2(c3ccccc3)CC2)cc1OCC	inactive	inactive
O=S(=O)(NCC1CN(S(=O)(=O)c2c(F)cccc2F)C1)c1ccc2c(c1)OCCO2	inactive	inactive
COc1cc(NC(=O)C(OC(=O)CNC(=O)c2ccccc2)c2ccccc2)cc(OC)c1 (stereo not given)	inactive	inactive

SMILES	Potency [1]	Potency [2]
O=C(/C=C/c1cccc(Cl)c1)Nc1cccc([S+](=O)([O-])Nc2ccccc2F)c1	inactive	inactive
Cc1ccc(-c2ccc(=O)n(CC(=O)NCCC3CC3)n2)cc1	inactive	inactive
FC(F)(F)c1cccc(N2CCN(C(=S)Nc3ncnc4ccccc34)CC2)c1	inactive	inactive
O=[S+]([O-])(c1ccc2c(c1)OCCO2)N1CCN([S+](=O)([O-])c2c(F)cc(F)cc2Br)CC1	inactive	inactive
Cc1c(C(=O)NCC2CCCO2)[nH]c2c1C(=O)CC(c1ccco1)C2 (stereo not given)	inactive	inactive
Cc1ccc(NS(=O)(=O)c2cc3c(cc2N(C)CCN(C)C)NC(=O)CC3)cc1C	inactive	inactive
CN(C)c1cnc2c(O)cccc2c1	inactive	inactive
COc1ccc(C2Nc3ccccc3C(=O)N2Cc2ccco2)cc1COc1c(C(C)C)cccc1C(C)C (stereo not given)	inactive	inactive
Cc1cc(NS(=O)(=O)c2cc3c(cc2F)NC(=O)CC3)ccc1F	inactive	inactive
O=S(=O)(NC1CCC(NS(=O)(=O)c2c(F)cccc2F)CC1)c1ccc2c(c1)OCCO2 (stereo not given)	inactive	inactive
O=C(Cc1ccc(Cl)c(Cl)c1)Nc1ccc([S+](=O)([O-])Nc2nnc(-c3ccccn3)s2)cc1	inactive	inactive
O=C(O)CC(=O)OC[C@H]1O[C@@H](Oc2ccc3c(c2)OC[C@H]2c4cc5c(cc4O[C@@H]32)OCO5)[C@H](O)[C@@H](O)[C@@H]1O	inactive	inactive
CCN(CC)CCCCn1c(-c2ccccc2)nc2c(NCc3ccccc3)nc(C)nc21	inactive	inactive
O=S(=O)(c1cccc2ccccc12)n1ccc2ccc(N3CCN4CCCC4C3)cc21 (stereo not given)	inactive	inactive
O=S(=O)(NCCCNS(=O)(=O)c1c(F)cccc1F)c1ccc2c(c1)OCCO2	inactive	inactive
CCOC(=O)c1ccc(-c2ccc3ncnc(NCCc4cnc[nH]4)c3c2)o1	inactive	inactive
CC1=C(C(=O)NCc2ccccc2)C(c2ccccc2Br)N=C(Nc2nc3ccccc3o2)N1 (stereo not given)	inactive	inactive

From PubChem BioAssay (NCATS)
